Calls of active or inactive are those of the source. How the source made its calls: active means hit-call score of the fitted dose curve at least 0.9, where 1 is the maximum; inactive means score below 0.9.
Key:
[1] = ATG_EGR_CIS: Attagene CIS-FACTORIAL HepG2 Assay for human Early Growth Response 1 (EGR1) (AID 2282938); details: HepG2 Attagene CIS-FACTORIAL EGR reporter mRNA; actives raise or lower the signal
Procedure, shortened: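 Endogenous TF activity in HepG2 liver cells was gauged through cis-promoter reporter constructs transiently transfected. After 24 h dosing, reporter mRNA was quantified by RT-PCR and capillary electrophoresis, and curves fitted in both directions versus DMSO.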

[2] = ATG_M_19_CIS: Attagene CIS-FACTORIAL HepG2 Assay for M19 Transcription Factor (Internal Marker) (AID 2282939); details: HepG2 Attagene CIS-FACTORIAL M19 internal marker reporter; actives raise or lower the signal
Procedure, shortened: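 HepG2 cells transiently transfected with cis-regulated multiple reporter transcription units were dosed for 24 h; reporter mRNA was quantified by RT-PCR, 6-FAM primer-extension labelling, HpaI digestion and capillary electrophoresis, with bidirectional fitting against DMSO baseline.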

[3] = ATG_ERE_CIS: Attagene CIS-FACTORIAL HepG2 Assay for Estrogen Response Element (ERE) (AID 2282940); details: HepG2 ERE cis-reporter, Attagene RNA transcript; actives raise or lower the signal
Procedure, shortened: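 HepG2 cells transiently transfected with cis-promoter-driven multiplexed reporter transcription units report endogenous TF activity. After 24 h compound exposure, reporter mRNA is quantified by RT-PCR with capillary electrophoresis fluorescence; bidirectional fitting versus DMSO baseline.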

[4] = ATG_Ets_CIS: Attagene CIS-FACTORIAL HepG2 Assay for human Erythroblast Transformation Specific (ETS) (AID 2282941); details: HepG2 ETS cis-reporter transcription; AC50: actives raise or lower the signal unless noted; outcome: actives raise or lower the signal unless noted
Procedure, shortened: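 Endogenous transcription factor activity read as reporter mRNA via RT-PCR and capillary electrophoresis, with gain or loss fitted bidirectionally against DMSO. Human HepG2 liver cells, transiently transfected CIS reporter constructs, 24 h exposure.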

[5] = biological target: Hepatocyte nuclear factor 3-beta (Homo sapiens) (UniProt Q9Y261); test: ATG_FoxA2_CIS: Attagene CIS-FACTORIAL HepG2 Assay for human Forkhead box A2 (FOXA2) (AID 2282942); details: HepG2 cis-reporter transcription factor activity, 24 h; actives raise or lower the signal
Procedure, shortened: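 Endogenous transcription factor activity was read in HepG2 cells carrying transiently transfected cis-promoter reporter units. After 24 h dosing, reporter mRNA was quantified by RT-PCR and capillary electrophoresis, and values fitted bidirectionally versus DMSO.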

[6] = ATG_FoxO_CIS: Attagene CIS-FACTORIAL HepG2 Assay for human Forkhead box O (FoxO) (AID 2282943); details: HepG2 Attagene cis-reporter, FoxO element, mRNA; actives raise or lower the signal
Procedure, shortened: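 Human hepatoma HepG2 cells carry transiently introduced reporter transcription units controlled by cis promoter elements. Chemical treatment lasted 24 h, and mRNA signal was compared with DMSO.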

[7] = ATG_GATA_CIS: Attagene CIS-FACTORIAL HepG2 Assay for human GATA Binding Protein (AID 2282944); details: HepG2 GATA cis-element reporter, Attagene multiplex mRNA; actives raise or lower the signal
Procedure, shortened: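 HepG2 cells transiently transfected with multiplexed cis-element reporter units reflecting endogenous transcription factor activity; reporter mRNA measured after 24 h dosing by RT-PCR, 6-FAM labeling, HpaI digestion and capillary electrophoresis. Bidirectional fitting versus DMSO baseline.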

[8] = biological target: Bile acid receptor (Homo sapiens) (UniProt Q96RI1); test: ATG_IR1_CIS: Attagene CIS-FACTORIAL HepG2 Assay for human Nuclear Receptor Subfamily 1 Group H Member 4 (NR1H4), IR1 submotif (AID 2282946); details: IR1 reporter transcription, actives raise or lower the signal
Procedure, shortened: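 HepG2 cells transiently transfected with multiplexed cis-element reporter units read endogenous transcription factor activity. After 24 h compound exposure, reporter mRNA was quantified by RT-PCR, fluorescent labelling, HpaI digestion and capillary electrophoresis; bidirectional fitting versus DMSO baseline.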

[9] = ATG_GRE_CIS: Attagene CIS-FACTORIAL HepG2 Assay for human Glucocorticoid Response Elements (GRE) (AID 2282947); details: HepG2 GRE cis-reporter, Attagene multiplex mRNA; AC50: actives raise or lower the signal unless noted; outcome: actives raise or lower the signal unless noted
Procedure, shortened: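 Multiplexed cis-reporter mRNA induction, HepG2, 24 h post-dose. RT-PCR, FAM-labelled, HpaI-digested amplicons by CE. Bidirectional fit vs DMSO.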

[10] = ATG_M_32_CIS: Attagene CIS-FACTORIAL HepG2 Assay for M32 Transcription Factor (Internal Marker) (AID 2282949); details: HepG2 Attagene cis-factorial M32 reporter, mRNA; actives raise or lower the signal;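 further: background control marker of the multiplexed CIS panel rather than a real target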
Procedure, shortened: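 Transient MRTU transfection of HepG2; 24 h compound treatment; TriZol RNA, oligo(dT) RT, reporter PCR, 6-FAM primer extension, HpaI cut, CE. Gain/loss of signal vs DMSO.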

[11] = ATG_M_06_CIS: Attagene CIS-FACTORIAL HepG2 Assay for M06 Transcription Factor (Internal Marker) (AID 2282950); details: HepG2 Attagene CIS-FACTORIAL M06 internal marker reporter; actives raise or lower the signal
Procedure, shortened: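 HepG2 cells transiently transfected with cis-regulated multiple reporter transcription units were exposed to chemical for 24 h; reporter mRNA was quantified by RT-PCR, 6-FAM primer labelling, HpaI digestion and capillary electrophoresis, fitted bidirectionally against DMSO.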

[12] = biological target: Hypoxia-inducible factor 1-alpha (Homo sapiens) (UniProt Q16665); test: ATG_HIF1a_CIS: Attagene CIS-FACTORIAL HepG2 Assay for human Hypoxia Inducible Factor 1 (HIF1A) (AID 2282951); details: HepG2 Attagene cis-factorial HIF1a reporter transcription; actives raise or lower the signal
Procedure, shortened: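 Measures endogenous transcription-factor activity through cis-regulated reporter mRNA in HepG2. Cells dosed 24 h; transcripts quantified by RT-PCR with 6-FAM-labelled products separated by capillary electrophoresis; DMSO serves as negative control.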

[13] = biological target: Hepatocyte nuclear factor 6 (Homo sapiens) (UniProt Q9UBC0); test: ATG_HNF6_CIS: Attagene CIS-FACTORIAL HepG2 Assay for human Hepatocyte Nuclear Factor 6 (HNF6) (AID 2282952); details: HepG2 Attagene cis-factorial HNF6 reporter transcription; actives raise or lower the signal
Procedure, shortened: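 Twenty-four-hour chemical treatment of reporter-transfected HepG2 cells precedes RNA isolation, DNase-treated reverse transcription and PCR of reporter sequences. Labelled fragments are sized by capillary electrophoresis and fitted bidirectionally versus DMSO.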

[14] = ATG_MRE_CIS: Attagene CIS-FACTORIAL HepG2 Assay for human Metal Responsive Element (MRE) (AID 2282954); details: HepG2 MRE cis-reporter transcription, Attagene multiplex; actives raise or lower the signal
Procedure, shortened: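 Multiplexed cis-reporter assay in human HepG2 liver cells, 24 h incubation with test chemical. Reporter transcripts measured by RT-PCR and capillary electrophoresis; values from bidirectional curve fitting versus DMSO.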

[15] = ATG_PBREM_CIS: Attagene CIS-FACTORIAL HepG2 Assay for human Phenobarbital-responsive Enhancer Module (PBREM) (AID 2282955); details: HepG2 PBREM cis-reporter, Attagene multiplexed transcription; actives raise or lower the signal
Procedure, shortened: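 Fluorescence of labelled reporter cDNA fragments, resolved by capillary electrophoresis, gives mRNA induction in transfected HepG2 cells treated for 24 h; DMSO serves as negative control and baseline.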

[16] = biological target: Paired box protein Pax-6 (Homo sapiens) (UniProt P26367); test: ATG_Pax6_CIS: Attagene CIS-FACTORIAL HepG2 Assay for human Paired Box 6 (PAX6) (AID 2282956); details: HepG2 CIS-FACTORIAL PAX6 reporter transcription, RNA readout; actives raise or lower the signal
Procedure, shortened: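 Read-out is reporter transcript level, measured by RT-PCR with fluorescent primer extension and capillary electrophoresis after 24 h dosing of transfected HepG2 cells. Activity in either direction fitted relative to DMSO control.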

[17] = ATG_PXRE_CIS: Attagene CIS-FACTORIAL HepG2 Assay for human Pregnane X Receptor Element (PXRE) (AID 2282957); details: HepG2 Attagene CIS-FACTORIAL PXRE reporter, mRNA; actives raise or lower the signal
Procedure, shortened: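 Bidirectional activity, baselined to DMSO, derived from reporter mRNA fluorescence (RT-PCR plus capillary electrophoresis) in HepG2 cells bearing cis-promoter reporter units, 24 h exposure.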

[18] = ATG_GLI_CIS: Attagene CIS-FACTORIAL HepG2 Assay for human Zinc Finger Protein GLI1 (AID 2282945); details: HepG2, Attagene cis-factorial reporter mRNA, GLI element; actives raise or lower the signal
Procedure, shortened: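 Bidirectional curve fits relative to DMSO, using reporter mRNA levels from RT-PCR plus capillary electrophoresis. Cells were HepG2 transiently carrying cis-regulated reporter constructs, harvested 24 h after dosing.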

[19] = ATG_ISRE_CIS: Attagene CIS-FACTORIAL HepG2 Assay for human Interferon Regulatory Factor 1 (IRF1) binding to an Interferon-Stimulated Response Element (ISRE) (AID 2282948); details: HepG2 ISRE cis-reporter (Attagene), mRNA transcription readout; actives raise or lower the signal
Procedure, shortened: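 Endogenous transcription factor activity read as reporter transcript abundance via RT-PCR and capillary electrophoresis. HepG2 cells transiently transfected, 24 h chemical exposure. Gain or loss fitted against DMSO baseline.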

[20] = biological target: Heat shock factor protein 1 (Homo sapiens) (UniProt Q00613); test: ATG_HSE_CIS: Attagene CIS-FACTORIAL HepG2 Assay for human Heat Shock Transcription Factor 1 (HSE) (AID 2282953); details: HepG2 HSE cis-reporter, Attagene RNA transcription; actives raise or lower the signal
Procedure, shortened: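 HepG2 cells transiently transfected with multiple reporter transcription units under cis-regulatory promoter control, measuring endogenous transcription factor activity. After 24 h chemical exposure, reporter mRNA quantified by RT-PCR, fluorescent labelling, HpaI digestion and capillary electrophoresis; bidirectional fit versus DMSO.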

Measured: AC50

Chain of Hypoxia-inducible factor 1-alpha (Homo sapiens) (Q16665 whole entry, looked up): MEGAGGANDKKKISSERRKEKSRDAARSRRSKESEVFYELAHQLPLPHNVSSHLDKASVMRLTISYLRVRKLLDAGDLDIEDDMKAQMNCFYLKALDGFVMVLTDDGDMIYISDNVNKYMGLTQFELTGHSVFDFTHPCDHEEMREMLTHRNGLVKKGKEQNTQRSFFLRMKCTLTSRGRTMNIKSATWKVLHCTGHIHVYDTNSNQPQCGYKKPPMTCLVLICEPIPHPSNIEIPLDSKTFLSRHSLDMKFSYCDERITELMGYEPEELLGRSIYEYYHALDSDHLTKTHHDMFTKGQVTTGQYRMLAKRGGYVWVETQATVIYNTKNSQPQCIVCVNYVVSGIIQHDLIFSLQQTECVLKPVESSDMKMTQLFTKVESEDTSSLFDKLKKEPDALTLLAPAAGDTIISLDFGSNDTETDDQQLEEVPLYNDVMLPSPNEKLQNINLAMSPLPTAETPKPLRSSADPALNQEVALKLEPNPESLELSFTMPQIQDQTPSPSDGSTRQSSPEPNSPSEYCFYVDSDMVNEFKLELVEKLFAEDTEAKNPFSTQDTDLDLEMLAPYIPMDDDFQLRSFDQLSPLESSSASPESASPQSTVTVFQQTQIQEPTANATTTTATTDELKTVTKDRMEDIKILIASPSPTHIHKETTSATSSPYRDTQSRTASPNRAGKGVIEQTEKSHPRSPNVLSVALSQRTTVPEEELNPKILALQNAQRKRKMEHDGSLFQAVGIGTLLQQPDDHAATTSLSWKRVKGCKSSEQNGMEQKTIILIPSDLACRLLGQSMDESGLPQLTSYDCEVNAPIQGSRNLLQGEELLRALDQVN
Chain of Paired box protein Pax-6 (Homo sapiens) (P26367 whole entry, looked up): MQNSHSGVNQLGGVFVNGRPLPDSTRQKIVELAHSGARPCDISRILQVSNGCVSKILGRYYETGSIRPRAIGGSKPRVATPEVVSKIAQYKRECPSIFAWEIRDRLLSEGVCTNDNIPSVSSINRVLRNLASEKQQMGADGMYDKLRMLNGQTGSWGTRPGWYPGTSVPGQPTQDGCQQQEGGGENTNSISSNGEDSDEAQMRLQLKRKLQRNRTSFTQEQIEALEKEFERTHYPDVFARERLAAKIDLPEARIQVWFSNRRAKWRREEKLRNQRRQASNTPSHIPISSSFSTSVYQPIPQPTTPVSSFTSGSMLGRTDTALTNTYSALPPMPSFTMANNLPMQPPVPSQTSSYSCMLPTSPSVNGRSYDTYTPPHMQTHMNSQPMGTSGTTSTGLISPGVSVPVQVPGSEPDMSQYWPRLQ
Chain of Hepatocyte nuclear factor 3-beta (Homo sapiens) (Q9Y261 whole entry, looked up): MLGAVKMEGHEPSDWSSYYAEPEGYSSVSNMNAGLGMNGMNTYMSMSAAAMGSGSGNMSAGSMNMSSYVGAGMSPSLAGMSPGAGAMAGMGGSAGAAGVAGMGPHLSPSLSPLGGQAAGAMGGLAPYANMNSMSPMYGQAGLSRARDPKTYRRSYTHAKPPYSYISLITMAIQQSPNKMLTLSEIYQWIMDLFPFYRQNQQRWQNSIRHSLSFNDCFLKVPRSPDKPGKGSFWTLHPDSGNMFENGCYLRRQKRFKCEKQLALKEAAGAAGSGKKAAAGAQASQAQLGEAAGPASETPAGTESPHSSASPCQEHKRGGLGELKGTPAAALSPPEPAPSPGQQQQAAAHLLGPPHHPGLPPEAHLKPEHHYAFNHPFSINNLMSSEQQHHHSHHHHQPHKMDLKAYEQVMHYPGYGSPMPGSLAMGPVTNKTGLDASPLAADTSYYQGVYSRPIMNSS
Chain of Hepatocyte nuclear factor 6 (Homo sapiens) (Q9UBC0 whole entry, looked up, the tested form may be a part): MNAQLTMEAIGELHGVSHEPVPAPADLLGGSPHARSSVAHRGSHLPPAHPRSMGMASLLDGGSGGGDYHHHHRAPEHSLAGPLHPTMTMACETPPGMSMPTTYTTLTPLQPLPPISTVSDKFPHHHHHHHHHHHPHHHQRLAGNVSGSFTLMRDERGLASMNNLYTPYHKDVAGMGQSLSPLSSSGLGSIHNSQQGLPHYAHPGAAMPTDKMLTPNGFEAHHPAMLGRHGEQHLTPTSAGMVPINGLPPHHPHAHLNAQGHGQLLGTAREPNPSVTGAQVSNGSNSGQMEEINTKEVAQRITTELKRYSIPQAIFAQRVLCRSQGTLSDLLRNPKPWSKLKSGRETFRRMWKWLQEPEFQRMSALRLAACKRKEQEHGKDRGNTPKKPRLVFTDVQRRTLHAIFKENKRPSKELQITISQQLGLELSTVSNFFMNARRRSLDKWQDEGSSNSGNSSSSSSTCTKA
Chain of Heat shock factor protein 1 (Homo sapiens) (Q00613 whole entry, looked up): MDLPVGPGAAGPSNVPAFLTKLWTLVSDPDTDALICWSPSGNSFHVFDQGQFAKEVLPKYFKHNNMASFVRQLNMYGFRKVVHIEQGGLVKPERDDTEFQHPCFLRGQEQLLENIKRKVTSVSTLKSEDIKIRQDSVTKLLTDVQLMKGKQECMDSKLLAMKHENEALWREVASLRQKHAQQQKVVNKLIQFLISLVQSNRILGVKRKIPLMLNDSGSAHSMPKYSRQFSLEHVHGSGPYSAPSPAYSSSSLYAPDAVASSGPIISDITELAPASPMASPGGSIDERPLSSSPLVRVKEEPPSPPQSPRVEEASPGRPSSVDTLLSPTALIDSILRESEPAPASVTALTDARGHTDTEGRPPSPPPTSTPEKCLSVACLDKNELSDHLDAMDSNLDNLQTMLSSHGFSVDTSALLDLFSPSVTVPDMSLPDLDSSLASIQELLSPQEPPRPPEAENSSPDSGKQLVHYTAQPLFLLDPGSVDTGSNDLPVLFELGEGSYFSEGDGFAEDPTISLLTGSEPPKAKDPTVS
Chain of Bile acid receptor (Homo sapiens) (Q96RI1 whole entry, looked up): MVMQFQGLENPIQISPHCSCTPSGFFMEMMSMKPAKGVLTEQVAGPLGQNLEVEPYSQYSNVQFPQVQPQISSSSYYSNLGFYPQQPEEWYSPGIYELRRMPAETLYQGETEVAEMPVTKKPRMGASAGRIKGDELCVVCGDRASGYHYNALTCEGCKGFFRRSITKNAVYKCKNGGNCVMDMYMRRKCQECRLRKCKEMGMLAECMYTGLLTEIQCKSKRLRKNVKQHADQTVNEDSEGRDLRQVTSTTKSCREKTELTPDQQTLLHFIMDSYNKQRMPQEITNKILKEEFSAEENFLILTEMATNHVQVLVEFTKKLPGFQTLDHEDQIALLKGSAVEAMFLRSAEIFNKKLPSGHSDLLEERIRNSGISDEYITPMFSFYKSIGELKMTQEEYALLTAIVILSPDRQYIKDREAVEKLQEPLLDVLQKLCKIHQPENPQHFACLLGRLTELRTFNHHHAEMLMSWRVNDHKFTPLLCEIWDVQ

CCCCCCOC(=O)c1ccc(O)cc1
active: [1] 52.2 µM | [3] 8.86 µM | [4] 54.1 µM | [8] 47.5 µM | [13] 52.7 µM | [14] 59.6 µM | [15] 29.8 µM | [16] 53.7 µM | [17] 13 µM
inactive: [2] | [5] | [6] | [7] | [9] | [10] | [11] | [12]

CCCCCc1ccc(O)cc1
active: [3] 2.4 µM | [20] 33.4 µM | [17] 33.4 µM
not listed: [6]
inactive: all other assays above

O=C(O)CCC(F)(F)C(F)(F)C(F)(F)C(F)(F)C(F)(F)C(F)(F)F
not listed: [8] | [18] | [20]
inactive: all other assays above

OCC(F)(F)C(F)(F)C(F)(F)C(F)(F)C(F)(F)C(F)(F)C(F)(F)C(F)(F)C(F)(F)C(F)(F)C(F)(F)F
active: [3] 72.3 µM
not listed: [6] | [8] | [13]
inactive: all other assays above

Reference: PubChem BioAssay (EPA / NIEHS)
